“And” between values parts separate entries of the source, which are not always exact repeats. Identical values can stand only once. In all, about 5,500 compounds went through this assay and about 2,000 (36%) were called active. About 18% were inconclusive and are not listed. No stated cut-off is given here; in the data, active means normalized growth mostly below about 0.91 (no sharp cut-off); inconclusive means no clear call, values can overlap the other calls; inactive means mostly above about 0.92. The list shows a part of the results.
Test: chemical genetic growth profiling, strain panel (AID 1159580);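 further: tested at 20 µM; growth read once vehicle control cultures reached saturation at 30 °C; 1 = growth at the plate median or of vehicle wells; lower values mean less growth of the strain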
Conditions: S. cerevisiae deletion strains, growth OD
[1] = locus YAL040C, strain CLN3, active compounds read low
[2] = locus YCL061C, strain MRC1 (second series), active compounds read low
[3] = locus YDR150W, strain NUM1, active compounds read low
[4] = locus YDR363W, strain ESC2, active compounds read low
[5] = locus YER002W, strain NOP16, active compounds read low
[6] = locus YGR078C, strain PAC10, active compounds read low
[7] = locus YMR307W, strain GAS1, active compounds read low
[8] = locus YNL153C, strain GIM3, active compounds read low
[9] = locus YNL175C, strain NOP13, active compounds read low
[10] = locus YNL197C, strain WHI3, active compounds read low
[11] = locus YNL224C, strain SQS1, active compounds read low
[12] = locus YOR083W, strain WHI5 (second series), active compounds read low
[13] = locus YJR075W, strain HOC1, active compounds read low

Measured: normalized growth

N[C@@H](CCC(=O)N[C@H](CSN=O)C(=O)NCC(=O)O)C(=O)O
inactive: [1] 1 | [2] 1.01 | [3] 1 | [4] 1.05 | [5] 1 | [6] 1.02 | [7] 0.996 | [8] 1.01 | [9] 1.01 | [10] 1 | [11] 1 | [12] 1.01 | locus YPL055C, strain LGE1, active compounds read low 1.02 | locus YPL241C, strain CIN2, active compounds read low 0.995

CCn1ccnc1CC1COc2ccccc2O1 (configuration not stated)
inactive: [1] 1.02 | [2] 1 | [3] 1 | [4] 0.993 | [5] 1.01 | locus YGR229C, strain SMI1, active compounds read low 0.993 | [13] 1 | [7] 0.996 | locus YNL128W, strain TEP1, active compounds read low 1.01 | [9] 0.997 | [10] 0.996 | [11] 1.01 | [12] 1.07

COc1c2c(cc3c1OCO3)CCN(C)C2
inactive: locus YAL021C, strain ccr4, active compounds read low 0.987 | locus YAL026C, strain drs2, active compounds read low 1.01 | locus YAL030W, strain snc1, active compounds read low 1.01 | locus YBL061C, strain skt5, active compounds read low 1.02 | locus YBR009C, strain hhf1, active compounds read low 1.02 | locus YBR021W, strain FUR4, active compounds read low 0.988 | locus YBR023C, strain chs3, active compounds read low 1.01 | locus YBR171W, strain sec66, active compounds read low 1.03 | locus YBR229C, strain ROT2, active compounds read low 1.01 | locus YBR231C, strain swc5, active compounds read low 1.01 | locus YBR279W, strain paf1, active compounds read low 1 | locus YCL011C, strain gbp2, active compounds read low 1.01 | locus YCL016C, strain dcc1, active compounds read low 1.01 | locus YCL029C, strain bik1, active compounds read low 1 | locus YCL061C, strain MRC1, active compounds read low 1.02 | locus YCL069W, strain vba3, active compounds read low 1 | locus YCR088W, strain abp1, active compounds read low 1.01 | locus YDL005C, strain med2, active compounds read low 1.02 | locus YDL035C, strain GPR1, active compounds read low 1.02 | locus YDL040C, strain nat1, active compounds read low 0.996 | locus YDL074C, strain BRE1, active compounds read low 1.01 | locus YDL101C, strain DUN1, active compounds read low 1.02 | locus YDL185W, strain tfp1, active compounds read low 0.995 | locus YDL192W, strain arf1, active compounds read low 1.01 | locus YDR001C, strain nth1, active compounds read low 1.01 | locus YDR069C, strain doa4, active compounds read low 1.02 | locus YDR101C, strain arx1, active compounds read low 1 | locus YDR137W, strain rgp1, active compounds read low 1.01 | locus YDR159W, strain sac3, active compounds read low 1.01 | locus YDR162C, strain NBP2, active compounds read low 1.01 | locus YDR195W, strain ref2 0.999 | locus YDR297W, strain sur2, active compounds read low 0.999 | locus YDR318W, strain mcm21, active compounds read low 1 | locus YDR334W, strain swr1, active compounds read low 1.02 | locus YDR335W, strain msn5, active compounds read low 0.998 | locus YDR388W, active compounds read low 1 | locus YDR392W, strain spt3, active compounds read low 0.991 | locus YDR502C, strain sam2, active compounds read low 1 | locus YEL003W, strain gim4, active compounds read low 1.01 | locus YEL037C, strain rad23, active compounds read low 1 | locus YEL061C, strain CIN8 (second series), active compounds read low 1 | locus YEL061C, strain CIN8, active compounds read low 1.01 | locus YER015W, strain faa2, active compounds read low 1.01 | locus YER016W, strain bim1, active compounds read low 1.02 | locus YER110C, active compounds read low 0.996 | locus YER111C, strain swi4, active compounds read low 1.01 | locus YER155C, strain BEM2 (second series), active compounds read low 1.02 | locus YER155C, strain BEM2, active compounds read low 1.01 | locus YER167W, strain BCK2, active compounds read low 1 | locus YFR010W, strain ubp6, active compounds read low 1.02 | locus YGL078C, strain dbp3, active compounds read low 1 | locus YGL086W, strain mad1, active compounds read low 1.02 | locus YGL167C, strain pmr1, active compounds read low 1.02 | locus YGL173C, strain kem1, active compounds read low 1.02 | locus YGL227W, strain vid30, active compounds read low 1.01 | locus YGL240W, strain doc1, active compounds read low 1.02 | locus YGL248W, strain PDE1, active compounds read low 1.01 | locus YGL253W, strain hxk2, active compounds read low 1.01 | [6] 1.01 | locus YGR135W, strain pre9, active compounds read low 0.992 | locus YGR252W, strain gcn5, active compounds read low 0.986 | locus YHR013C, strain ard1, active compounds read low 1.01 | locus YHR027C, strain rpn1, active compounds read low 1.02 | locus YHR030C, strain SLT2, active compounds read low 1 and 1.06 | locus YHR079C, strain IRE1 (second series), active compounds read low 1.02 | locus YHR079C, strain IRE1, active compounds read low 1.05 | locus YHR094C, strain hxt1, active compounds read low 0.994 | locus YHR129C, strain ARP1, active compounds read low 1 | locus YHR142W, strain chs7, active compounds read low 0.991 | locus YHR200W, strain rpn10, active compounds read low 0.975 | locus YIL066C, strain RNR3, active compounds read low 1.01 | locus YIL073C, strain SPO22, active compounds read low 1.01 | locus YIL125W, strain kgd1, active compounds read low 1 | locus YIR030C, strain dcg1, active compounds read low 0.997 | locus YJL092W, strain hpr5, active compounds read low 1.01 | locus YJL095W, strain BCK1 (second series), active compounds read low 1.01 | locus YJL095W, strain BCK1, active compounds read low 0.996 and 1.04 | locus YJL115W, strain asf1, active compounds read low 1.01 | locus YJL129C, strain trk1, active compounds read low 1.03 | locus YJL134W, strain LCB3, active compounds read low 0.998 | locus YJL154C, strain vps35, active compounds read low 0.998 | locus YJL164C, strain tpk1, active compounds read low 0.992 | locus YJL166W, strain qcr8, active compounds read low 0.999 | locus YJL168C, strain set2, active compounds read low 1 | locus YJL187C, strain SWE1 (second series), active compounds read low 1.01 | locus YJL187C, strain SWE1, active compounds read low 1.01 | locus YJR043C, strain POL32, active compounds read low 1.02 | locus YJR066W, strain TOR1, active compounds read low 0.976 | [13] 1.01 | locus YKL009W, strain mrt4, active compounds read low 1.02 | locus YKL068W, active compounds read low 0.992 | locus YKL085W, strain MDH1 (second series), active compounds read low 0.999 | locus YKL085W, strain MDH1, active compounds read low 0.999 | locus YKL160W, strain elf1, active compounds read low 0.992 | locus YKL190W, strain CNB1, active compounds read low 1.01 | locus YKR001C, strain vps1, active compounds read low 0.964 | locus YKR026C, strain gcn3, active compounds read low 1.01 | locus YKR091W, strain srl3, active compounds read low 0.998 | locus YLL001W, strain dnm1, active compounds read low 0.991 | locus YLL026W, active compounds read low 1.01 | locus YLL041C, strain sdh2, active compounds read low 1.01 | locus YLR027C, strain aat2, active compounds read low 1.02 | locus YLR039C, strain RIC1, active compounds read low 1.02 | locus YLR058C, strain SHM2, active compounds read low 1.01 | locus YLR102C, strain apc9, active compounds read low 0.997 | locus YLR113W, strain HOG1, active compounds read low 1.04 | locus YLR221C, strain rsa3, active compounds read low 1.03 | locus YLR258W, strain gsy2, active compounds read low 0.999 | locus YLR262C, strain YPT6 (second series), active compounds read low 0.987 | locus YLR262C, strain YPT6, active compounds read low 1.01 | locus YLR268W, strain sec22, active compounds read low 1.01 | locus YLR320W, strain mms22, active compounds read low 1.02 | locus YLR330W, strain CHS5, active compounds read low 1.01 | locus YLR342W, strain FKS1 (second series), active compounds read low 1.01 | locus YLR342W, strain FKS1, active compounds read low 1 | locus YLR357W, strain rsc2, active compounds read low 1.01 | locus YLR370C, strain arc18, active compounds read low 1.01 | locus YLR371W, strain rom2, active compounds read low 1 | locus YLR384C, strain iki3, active compounds read low 1.02 | locus YLR418C, strain cdc73, active compounds read low 0.957 | locus YML016C, strain PPZ1, active compounds read low 0.986 | locus YML032C, strain rad52, active compounds read low 0.982 | locus YML120C, strain ndi1, active compounds read low 1 | locus YML124C, strain tub3, active compounds read low 0.99 | locus YMR058W, strain fet3, active compounds read low 1.02 | locus YMR078C, strain ctf18, active compounds read low 0.996 | locus YMR125W, strain sto1, active compounds read low 1 | locus YMR129W, active compounds read low 1.01 | locus YMR205C, strain PFK2, active compounds read low 0.996 | locus YMR223W, strain ubp8, active compounds read low 0.992 | locus YMR231W, strain pep5, active compounds read low 0.987 | locus YMR263W, strain SAP30, active compounds read low 1.02 | [7] 1.02 | locus YNL067W, strain RPL9B, active compounds read low 1.01 | locus YNL071W, strain lat1, active compounds read low 1 | [8] 1 | locus YNL183C, strain NPR1, active compounds read low 0.985 | locus YNL209W, strain ssb2, active compounds read low 1 | locus YNL233W, strain BNI4, active compounds read low 1.01 | locus YNL248C, strain rpa49, active compounds read low 1.02 | locus YNL250W, strain rad50, active compounds read low 0.993 | locus YNL271C, strain bni1, active compounds read low 1.01 | locus YNL298W, strain CLA4, active compounds read low 0.984 | locus YNL307C, strain MCK1, active compounds read low 1 | locus YNL322C, strain KRE1 (second series), active compounds read low 1.02 | locus YNL322C, strain KRE1, active compounds read low 1.01 | locus YNR049C, strain mso1, active compounds read low 1.01 | locus YNR052C, strain pop2, active compounds read low 1.01 | locus YOL012C, strain htz1 0.662 | locus YOL147C, strain pex11, active compounds read low 0.979 | locus YOR001W, strain rrp6, active compounds read low 1.04 | locus YOR061W, strain CKA2, active compounds read low 1.01 | locus YOR069W, strain VPS5, active compounds read low 1.01 | locus YOR070C, strain gyp1, active compounds read low 1.02 | locus YOR080W, strain dia2, active compounds read low 1.01 | locus YOR083W, strain WHI5, active compounds read low 0.991 | locus YOR106W, strain vam3, active compounds read low 1.02 | locus YOR136W, strain idh2, active compounds read low 1.02 | locus YOR144C, strain elg1, active compounds read low 0.985 | locus YOR184W, strain ser1, active compounds read low 1.04 | locus YOR231W, strain MKK1, active compounds read low 1.04 | locus YOR265W, strain rbl2, active compounds read low 1.01 | locus YOR270C, strain vph1, active compounds read low 1.01 | locus YOR290C, strain snf2, active compounds read low 0.981 | locus YOR316C, strain cot1, active compounds read low 0.991 | locus YPL051W, strain arl3, active compounds read low 1.01 | locus YPL078C, strain atp4, active compounds read low 0.981 | locus YPL106C, strain sse1, active compounds read low 0.996 | locus YPL240C, strain hsp82, active compounds read low 1.01 | locus YPL256C, strain CLN2, active compounds read low 1.06 | locus YPR119W, strain clb2, active compounds read low 1 | locus YPR141C, strain kar3, active compounds read low 0.991 | locus YPR163C, strain tif3, active compounds read low 0.995 | locus YPR167C, strain met16, active compounds read low 0.996 | strain wtn01, active compounds read low 0.997

Reference: PubChem BioAssay AID1159580 (chemical genetic matrix, 2015)
